Measurements taken from PubChem BioAssay (Tox21).
“And” between values parts separate entries of the source, which are not always exact repeats. Equal entries are not always repeated. Records with an inconclusive call do not appear. Where a structure was tested more than once in an assay, its records may differ in their call. The source made the active and inactive calls. Unless noted, calls come from the whole dose curve; as a rule, active = well fitted curve in the direction sought with a large enough effect in the repeat runs; inconclusive = weak or mixed curves; inactive = no such curve, though single readings can be large; an effect the other way counts as inactive or inconclusive.

Assays:
[1] = molecular target: Estrogen receptor beta (Homo sapiens) (UniProt Q92731); assay: qHTS assay to identify small molecule agonists of the estrogen receptor beta (ER-beta) signaling pathway (AID 1259377; active = well fitted activation curve with a large enough effect in the signal ratio in the repeat runs, not every such curve was filed as active; the % refers to the signal ratio; note: potency is the fitted concentration of half-maximal effect)
How it was run: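 Measured by fluorescence intensity from a B/G FRET beta-lactamase substrate (2 h, room temperature) in ER-beta-UAS-bla HEK293T cells treated with DMSO-dissolved compounds for 16 hr at 37C and 5% CO2.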

[2] = qHTS assay to identify small molecule agonists of the androgen receptor (AR) signaling pathway in the presence of an antagonist - cell viability counter screen (AID 1259379); note: nearly all actives have a fitted effect of over 25% in size; note: potency is the fitted concentration of half-maximal effect
How it was run: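 Cytotoxicity counter-screen run in the same wells as the nilutamide-challenged (3.0 µM final) AR agonist assay in MDA-kb2 cells. Compounds tested at 15 concentrations for 16 h, 37 °C without CO2; CellTiter-Fluor fluorescence read.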

[3] = qHTS assay to identify small molecule agonists of the estrogen receptor beta (ER-beta) signaling pathway - cell viability counter screen (AID 1259380); note: nearly all actives have a fitted effect of over 30% in size; note: potency is the fitted concentration of half-maximal effect
How it was run: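 Cell viability counter screen: CellTiter-Glo luminescence (30 min, room temperature) measured in the same wells as the beta-lactamase readout, after 16 hr compound exposure at 37C of ER-beta-bla HEK293T cells in 2% charcoal-stripped FBS medium.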

[4] = qHTS assay to identify small molecule antagonists of the estrogen receptor beta (ER-beta) signaling pathway - cell viability counter screen (AID 1259382); note: nearly all actives have a fitted effect of over 55% in size; note: potency is the fitted concentration of half-maximal effect
How it was run: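 Cytotoxicity was measured in the same wells by CellTiter-Glo luminescence after 30 min at room temperature. Cells were ER-beta-bla HEK293T in charcoal-stripped serum, given compound together with 1 nM E2 and incubated 16 h at 37C.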

[5] = molecular target: Estrogen receptor (Homo sapiens) (UniProt P03372); assay: qHTS assay to identify small molecule agonists of the estrogen receptor alpha (ER-alpha) signaling pathway in the presence of an antagonist (AID 1259383; calls by dose curve; note: nearly all actives have a fitted effect of over 15% in size; note: potency is the fitted concentration of half-maximal effect; for activation: top concentration of the series differs between compounds)
How it was run: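 Agonist-mode confirmation run in the presence of 10.0nM (final) ICI-182,780 antagonist. The reporter was ERE-driven luciferase in VM7Luc4E2 cells, grown in charcoal-stripped serum. Cells were exposed to 15-concentration compound series for 22hr, then ONE-Glo luminescence was read.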

[6] = qHTS assay to identify small molecule agonists or antagonists of the thyroid stimulating hormone receptor (TSHR) signaling pathway - wild type cell line counter screen (AID 1259384; calls by dose curve)
How it was run: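 Counter screen in untransfected Hek293: compounds (15-point titration, triplicate) plus phosphodiesterase inhibitor Ro20-1724 added after 18 h plating; 30 min RT. Intracellular cAMP via competitive d2/cryptate immunoassay, 1 h incubation.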

[7] = molecular target: Thyrotropin receptor (Homo sapiens) (UniProt P16473); assay: qHTS assay to identify small molecule antagonists of the thyroid stimulating hormone receptor (TSHR) signaling pathway (AID 1259385; calls by dose curve; note: nearly all actives have a fitted effect of over 20% in size; note: potency is the fitted concentration of half-maximal effect)
How it was run: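 Antagonist mode: compound-treated TSHR-expressing HEK293 cells were stimulated with 1.5 ng/mL TSH (final) in presence of Ro20-1724 for 30 min at RT. HTRF cAMP detection after 1 h; each compound tested at 15 concentrations, triplicate.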

[8] = qHTS assay to identify small molecule agonists of the estrogen receptor alpha (ER-alpha) signaling pathway in the presence of an antagonist - cell viability counter screen (AID 1259386); note: nearly all actives have a fitted effect of over 30% in size; note: potency is the fitted concentration of half-maximal effect
How it was run: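 Compounds tested at 15 concentrations for 22 h at 37C alongside 10.0nM (final) ICI-182,780 antagonist, in VM7Luc4E2 cells grown in phenol red-free, charcoal-stripped medium. Viability read by CellTiter-Fluor fluorescence after 1 h reagent incubation.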

[9] = molecular target: Progesterone receptor (Homo sapiens) (UniProt P06401); assay: qHTS assay to identify small molecule agonists of the progesterone receptor (PR) signaling pathway (AID 1346784; calls by dose curve; note: nearly all actives have a fitted effect of over 30% in size)
How it was run: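 The screen uses PR-UAS-bla HEK 293T cells in charcoal-stripped serum (2%). Compounds are applied for 16 hr at 37C after a 6 hr pre-incubation, and reporter activity is detected with a FRET beta-lactamase substrate after 2 hr at room temperature.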

[10] = molecular target: Progesterone receptor (Homo sapiens) (UniProt P06401); assay: qHTS assay to identify small molecule antagonists of the progesterone receptor (PR) signaling pathway (AID 1346795; active = well fitted inhibition curve with a large enough effect in the signal ratio in the repeat runs, not every such curve was filed as active; the % refers to the signal ratio; note: potency is the fitted concentration of half-maximal effect)
How it was run: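 After 6 hr plating at 37C in 2% stripped-serum medium, PR-UAS-bla HEK293T cells got compounds, then 1 nM R5020. Sixteen hours later, LiveBLAzer substrate was applied for 2 hr at room temperature and fluorescence was recorded.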

[11] = qHTS assay to identify small molecule antagonists of the progesterone receptor (PR) signaling pathway - cell viability counter screen (AID 1346798); note: nearly all actives have a fitted effect of over 50% in size; note: potency is the fitted concentration of half-maximal effect
How it was run: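 Viability was determined by ATP-based luminescence (CellTiter-Glo) in PR-UAS-bla HEK293T cells cultured in 2% charcoal-stripped serum and incubated 16 hr with compounds under R5020 stimulation.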

[12] = qHTS assay to identify small molecule agonists of the progesterone receptor (PR) signaling pathway - cell viability counter screen (AID 1346799; calls by dose curve; note: nearly all actives have a fitted effect of over 45% in size; note: potency is the fitted concentration of half-maximal effect)
How it was run: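 Viability was scored by ATP luminescence (CellTiter-Glo, 30 min, room temperature) in the same wells used for the reporter readout, after 16 hr compound exposure of PR-UAS-bla HEK293T cells.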

[13] = qHTS assay to identify small molecule antagonists of the TGF-beta/Smad signaling pathway - cell viability counter screen (AID 1346824); note: nearly all actives have a fitted effect of over 50% in size; note: potency is the fitted concentration of half-maximal effect
How it was run: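 Cytotoxicity counter-screen run in the same wells as the beta-lactamase Smad reporter read: CellTiter-Glo luminescence after 30 min at room temperature. HEK 293T SBE-bla cells had 5 hr compound exposure at 37 C with TGF-beta1 (0.25 ng/mL stock).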

[14] = qHTS assay to identify small molecule agonists of the TGF-beta/Smad signaling pathway - cell viability counter screen (AID 1346829); note: nearly all actives have a fitted effect of over 45% in size; note: potency is the fitted concentration of half-maximal effect
How it was run: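 Here the cytotoxicity of library compounds is measured in SBE-bla HEK 293T cells treated for 5 hr, using CellTiter-Glo added to wells already read for the beta-lactamase reporter.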

[15] = qHTS assay to identify small molecule agonists of the TGF-beta/Smad signaling pathway (AID 1346859; active = well fitted activation curve with a large enough effect in the signal ratio in the repeat runs, not every such curve was filed as active; the % refers to the signal ratio; note: series mostly up to about 77 µM)
How it was run: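 Dual-wavelength fluorescence (460/530 nm emission) quantified beta-lactamase expression under the Smad binding element in HEK 293T cells following 5 hr compound treatment at 37 C.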

[16] = Human pregnane X receptor (PXR) small molecule agonists, qHTS cell viability counter screen (AID 1346977); note: nearly all actives have a fitted effect of over 50% in size; note: potency is the fitted concentration of half-maximal effect
How it was run: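 HepG2 cells stably carrying the PXR-Luc reporter are cultured with 5% charcoal-stripped FBS and treated with compounds for 24hr. CellTiter-Fluor is added at 23hr and fluorescence is read after 1hr.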

[17] = molecular target: Thyrotropin-releasing hormone receptor (Homo sapiens) (UniProt P34981); assay: qHTS assay to identify small molecule antagonists of the thyrotropin-releasing hormone receptor (TRHR) signaling pathway (AID 1346877; active = well fitted inhibition curve with a large enough effect in the repeat runs, not every such curve was filed as active; note: series mostly up to about 51 µM)
How it was run: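 Antagonist mode: after a 5 min room-temperature compound exposure, cells were stimulated with 1 nM (final) TRH. Dye-loaded TRHR-HEK293 cells were used, and calcium-dependent fluorescence was followed for 3 min, with 15-point titrations run in triplicate.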

[18] = molecular target: Thyrotropin-releasing hormone receptor (Homo sapiens) (UniProt P34981); assay: qHTS assay to identify small molecule agonists of the thyrotropin-releasing hormone receptor (TRHR) signaling pathway (AID 1346891; calls by dose curve;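 note: HEK293 cells expressing TRHR with calcium dye readout; series mostly up to about 58 µM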)
How it was run: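 Kinetic fluorescence (3 min, 1 s intervals) reported intracellular calcium after compound transfer onto TRHR-Hek293 cells pre-loaded with dye for 2 h at 37 °C.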

[19] = molecular target: Androgen receptor (Homo sapiens) (UniProt P10275); assay: qHTS assay to identify small molecule agonists of the androgen receptor (AR) signaling pathway in the presence of an antagonist (AID 1259381; calls by dose curve; note: nearly all actives have a fitted effect of over 15% in size)
How it was run: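 Agonist-mode confirmation run against 3.0 uM final nilutamide: compounds titrated at 15 concentrations onto MDA-kb2 MMTV-luciferase reporter cells. Luminescence measured with ONE-Glo following 16 hr incubation, 37C, 0% CO2.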

Measured: Potency

Sequence of Estrogen receptor (Homo sapiens) (P03372 whole entry, looked up): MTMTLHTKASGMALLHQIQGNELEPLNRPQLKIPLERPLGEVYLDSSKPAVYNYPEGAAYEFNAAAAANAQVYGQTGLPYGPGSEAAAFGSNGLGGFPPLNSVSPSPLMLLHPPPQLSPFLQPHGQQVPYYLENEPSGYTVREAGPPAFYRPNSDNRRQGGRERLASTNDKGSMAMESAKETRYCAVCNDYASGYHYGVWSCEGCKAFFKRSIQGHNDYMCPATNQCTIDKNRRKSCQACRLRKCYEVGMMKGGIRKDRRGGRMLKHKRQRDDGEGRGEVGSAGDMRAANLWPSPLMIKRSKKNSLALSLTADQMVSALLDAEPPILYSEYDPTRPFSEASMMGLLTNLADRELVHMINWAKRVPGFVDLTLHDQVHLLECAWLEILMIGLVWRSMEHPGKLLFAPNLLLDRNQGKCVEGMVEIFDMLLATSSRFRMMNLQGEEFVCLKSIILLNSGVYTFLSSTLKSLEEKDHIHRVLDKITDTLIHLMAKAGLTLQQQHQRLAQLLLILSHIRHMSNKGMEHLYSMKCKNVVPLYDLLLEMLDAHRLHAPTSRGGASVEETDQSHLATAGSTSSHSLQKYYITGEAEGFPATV
Sequence of Thyrotropin-releasing hormone receptor (Homo sapiens) (P34981 whole entry, looked up): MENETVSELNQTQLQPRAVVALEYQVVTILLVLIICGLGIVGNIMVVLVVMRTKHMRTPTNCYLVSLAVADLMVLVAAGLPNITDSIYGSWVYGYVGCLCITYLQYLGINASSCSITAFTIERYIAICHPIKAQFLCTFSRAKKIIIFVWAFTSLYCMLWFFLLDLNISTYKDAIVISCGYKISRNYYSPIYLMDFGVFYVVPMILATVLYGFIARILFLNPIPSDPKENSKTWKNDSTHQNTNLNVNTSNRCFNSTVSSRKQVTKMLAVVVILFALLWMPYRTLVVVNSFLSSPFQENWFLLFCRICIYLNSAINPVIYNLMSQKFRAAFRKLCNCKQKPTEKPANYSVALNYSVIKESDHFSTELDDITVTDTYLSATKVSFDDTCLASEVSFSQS
Sequence of Androgen receptor (Homo sapiens) (P10275 whole entry, looked up): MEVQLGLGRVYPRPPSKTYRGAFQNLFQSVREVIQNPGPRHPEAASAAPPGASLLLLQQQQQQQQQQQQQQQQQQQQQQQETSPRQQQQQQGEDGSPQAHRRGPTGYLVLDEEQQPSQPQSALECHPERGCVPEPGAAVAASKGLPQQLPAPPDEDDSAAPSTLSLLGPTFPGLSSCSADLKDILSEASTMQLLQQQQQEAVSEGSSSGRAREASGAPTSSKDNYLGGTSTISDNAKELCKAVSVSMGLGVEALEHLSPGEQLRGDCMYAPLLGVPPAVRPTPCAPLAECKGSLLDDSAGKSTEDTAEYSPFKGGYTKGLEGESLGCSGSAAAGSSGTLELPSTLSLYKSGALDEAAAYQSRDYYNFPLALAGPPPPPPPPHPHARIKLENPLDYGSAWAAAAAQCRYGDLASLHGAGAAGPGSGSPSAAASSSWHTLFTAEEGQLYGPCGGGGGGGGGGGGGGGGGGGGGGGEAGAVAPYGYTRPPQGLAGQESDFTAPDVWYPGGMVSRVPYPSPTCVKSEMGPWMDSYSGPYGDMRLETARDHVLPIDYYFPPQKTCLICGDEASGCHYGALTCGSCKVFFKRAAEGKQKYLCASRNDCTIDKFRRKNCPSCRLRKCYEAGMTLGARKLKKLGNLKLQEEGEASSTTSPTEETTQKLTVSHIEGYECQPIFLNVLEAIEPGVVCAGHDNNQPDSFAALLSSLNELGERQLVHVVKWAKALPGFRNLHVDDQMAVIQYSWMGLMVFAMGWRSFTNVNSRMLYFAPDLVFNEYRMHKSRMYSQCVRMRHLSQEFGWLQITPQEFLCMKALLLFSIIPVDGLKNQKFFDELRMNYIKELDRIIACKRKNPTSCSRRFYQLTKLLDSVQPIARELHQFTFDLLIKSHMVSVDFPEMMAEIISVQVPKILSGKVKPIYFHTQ
Sequence of Progesterone receptor (Homo sapiens) (P06401 whole entry, looked up): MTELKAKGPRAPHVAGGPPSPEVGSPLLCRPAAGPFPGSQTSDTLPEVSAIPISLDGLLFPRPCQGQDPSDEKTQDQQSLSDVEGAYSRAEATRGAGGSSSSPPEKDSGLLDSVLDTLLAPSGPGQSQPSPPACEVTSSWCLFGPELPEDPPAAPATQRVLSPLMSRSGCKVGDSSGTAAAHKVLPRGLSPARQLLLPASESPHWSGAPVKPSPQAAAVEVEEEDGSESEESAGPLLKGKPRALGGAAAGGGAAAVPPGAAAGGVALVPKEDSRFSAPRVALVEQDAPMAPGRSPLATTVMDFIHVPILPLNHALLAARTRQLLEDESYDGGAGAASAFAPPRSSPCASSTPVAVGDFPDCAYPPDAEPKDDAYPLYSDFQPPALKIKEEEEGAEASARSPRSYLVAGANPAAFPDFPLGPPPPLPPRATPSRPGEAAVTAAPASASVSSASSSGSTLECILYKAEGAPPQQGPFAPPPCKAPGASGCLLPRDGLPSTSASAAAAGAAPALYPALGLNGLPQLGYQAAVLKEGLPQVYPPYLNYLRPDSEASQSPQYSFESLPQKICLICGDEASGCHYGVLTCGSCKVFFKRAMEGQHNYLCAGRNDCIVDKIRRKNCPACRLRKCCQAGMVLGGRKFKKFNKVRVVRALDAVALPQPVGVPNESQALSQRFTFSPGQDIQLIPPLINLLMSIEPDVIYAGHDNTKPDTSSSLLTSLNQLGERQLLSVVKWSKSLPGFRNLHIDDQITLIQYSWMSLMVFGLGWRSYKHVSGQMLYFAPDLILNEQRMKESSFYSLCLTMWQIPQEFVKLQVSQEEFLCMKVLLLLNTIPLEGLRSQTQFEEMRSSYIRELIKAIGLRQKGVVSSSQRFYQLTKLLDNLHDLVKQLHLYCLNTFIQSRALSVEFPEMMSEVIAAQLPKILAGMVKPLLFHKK
Sequence of Estrogen receptor beta (Homo sapiens) (Q92731 whole entry, looked up): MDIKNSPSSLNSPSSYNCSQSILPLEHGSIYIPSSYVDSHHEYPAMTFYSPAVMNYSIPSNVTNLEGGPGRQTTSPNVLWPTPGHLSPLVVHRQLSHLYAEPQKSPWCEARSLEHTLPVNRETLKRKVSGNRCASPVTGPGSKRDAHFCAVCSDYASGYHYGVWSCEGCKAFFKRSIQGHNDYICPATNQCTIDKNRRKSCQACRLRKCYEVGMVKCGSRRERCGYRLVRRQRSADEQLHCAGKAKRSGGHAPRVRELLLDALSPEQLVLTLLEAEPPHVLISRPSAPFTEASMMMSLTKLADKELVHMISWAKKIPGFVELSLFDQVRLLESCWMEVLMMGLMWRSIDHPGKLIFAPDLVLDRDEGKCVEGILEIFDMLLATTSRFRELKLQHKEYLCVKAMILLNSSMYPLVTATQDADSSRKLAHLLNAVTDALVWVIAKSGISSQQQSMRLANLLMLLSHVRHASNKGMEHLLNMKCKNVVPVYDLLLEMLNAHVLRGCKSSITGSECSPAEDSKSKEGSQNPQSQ
Sequence of Thyrotropin receptor (Homo sapiens) (P16473 whole entry, looked up): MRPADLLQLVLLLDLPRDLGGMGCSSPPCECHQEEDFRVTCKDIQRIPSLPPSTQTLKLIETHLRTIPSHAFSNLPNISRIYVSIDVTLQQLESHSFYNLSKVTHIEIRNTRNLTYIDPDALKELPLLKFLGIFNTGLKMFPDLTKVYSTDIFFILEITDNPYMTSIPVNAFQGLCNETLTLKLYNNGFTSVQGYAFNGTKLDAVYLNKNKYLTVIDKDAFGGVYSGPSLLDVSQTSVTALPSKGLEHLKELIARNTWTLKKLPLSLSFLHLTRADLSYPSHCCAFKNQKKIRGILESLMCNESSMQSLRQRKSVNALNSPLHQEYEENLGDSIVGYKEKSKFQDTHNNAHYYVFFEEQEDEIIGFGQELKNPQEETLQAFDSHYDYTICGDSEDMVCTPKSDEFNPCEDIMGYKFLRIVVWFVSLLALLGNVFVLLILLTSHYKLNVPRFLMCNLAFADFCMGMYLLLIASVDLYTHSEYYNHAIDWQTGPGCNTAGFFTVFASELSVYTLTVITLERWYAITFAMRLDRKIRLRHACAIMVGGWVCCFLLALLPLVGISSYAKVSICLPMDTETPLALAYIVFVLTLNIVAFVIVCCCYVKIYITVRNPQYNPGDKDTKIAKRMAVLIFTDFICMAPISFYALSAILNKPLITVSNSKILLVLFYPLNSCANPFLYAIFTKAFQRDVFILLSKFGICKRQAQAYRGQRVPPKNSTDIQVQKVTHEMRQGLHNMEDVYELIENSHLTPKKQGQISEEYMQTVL

ClC(Cl)(Cl)c1ccccc1
not listed: [17] | [18] | [19]
inactive: all other assays above

CC(C)Nc1ccc(Nc2ccccc2)cc1
active: [2] 60.9 µM and 68.6 µM | [3] 19.3 µM and 27.3 µM | [4] 15.3 µM and 27.3 µM | [8] 60.9 µM | [10] 30.5 µM and 27.3 µM | [16] 20 µM and 27.3 µM
inactive: [1] | [13] | [14] | [15] | [17] | [18]

CCC/C=N/O
not listed: [6] | [7] | [19]
inactive: all other assays above

CS(=O)(=O)NC(=O)c1cc(Oc2ccc(C(F)(F)F)cc2Cl)ccc1[N+](=O)[O-]
not listed: [5] | [17] | [18] | [19]
inactive: all other assays above

CC(C)COC(=O)c1ccccc1C(=O)OCC(C)C
not listed: [5] | [19]
inactive: all other assays above

CSc1nc(NC(C)C)nc(NC(C)C)n1
not listed: [6] | [7] | [10] | [19]
inactive: all other assays above

C[C@]12CC[C@H]3[C@@H](CCC4=CC(=O)CC[C@@H]43)[C@@H]1CC[C@@H]2O
active: [1] 540 nM and 4.22 µM
not listed: [5] | [9] | [12] | [19]
inactive: all other assays above

CCCCOC(=O)COC(=O)c1ccccc1C(=O)OCCCC
not listed: [5] | [6] | [7] | [17] | [18] | [19]
inactive: all other assays above

CC(C)(c1ccc(OCC2CO2)cc1)c1ccc(OCC2CO2)cc1 (stereo not given)
active: [3] 61.9 µM
43.8 µM (active) and inactive: [4]
not listed: [1] | [9] | [10]
inactive: all other assays above

CCCCCCCCCc1ccc(O)cc1
active: [3] 13.8 µM and 43.3 µM | [10] 27.6 µM and 61.1 µM | [16] 61.1 µM
not listed: [4] | [19]
inactive: all other assays above

O=C(O)CF
not listed: [19]
inactive: all other assays above

COP(=S)(OC)SCn1nnc2ccccc2c1=O
not listed: [3] | [5] | [10]
inactive: all other assays above

ClC(Cl)(Cl)Br
not listed: [5] | [19]
inactive: all other assays above

Cc1cccc(N=Nc2ccc(N(C)C)cc2)c1
active: [2] 39.2 µM and 30.6 µM | [3] 31.2 µM | [8] 24.8 µM and 24.3 µM
not listed: [5] | [10] | [19]
inactive: all other assays above

O=NN(c1ccccc1)c1ccccc1
not listed: [1] | [5] | [19]
inactive: all other assays above

CCC1(c2ccc(N)cc2)CCC(=O)NC1=O (stereo not given)
not listed: [1] | [5] | [6] | [7]
inactive: all other assays above

COP(=S)(OC)Oc1ccc(S(=O)(=O)N(C)C)cc1
not listed: [1] | [5] | [17] | [18]
inactive: all other assays above

N#Cc1c(Cl)c(Cl)c(Cl)c(C#N)c1Cl
inactive: [6] | [15]
active: [2] 16.9 µM and 24.3 µM | [3] 8.47 µM and 19.3 µM | [4] 9.5 µM and 15.4 µM | [8] 23.9 µM and 54.5 µM | [10] 3.37 µM and 3.86 µM | [11] 19 µM and 13.7 µM | [12] 21.3 µM and 19.3 µM | [13] 48 µM and 49 µM | [14] 48 µM and 54.9 µM | [16] 12.6 µM and 13.7 µM

CC(C)=CC1C(C(=O)OCN2C(=O)C3=C(CCCC3)C2=O)C1(C)C (stereo not given)
not listed: [1] | [3] | [5] | [12] | [15]
inactive: all other assays above

ClCC(Cl)CCl
not listed: [1] | [5] | [19]
inactive: all other assays above

CCCCOCCOC(C)=O
not listed: [1] | [19]
inactive: all other assays above

CC(C)(c1ccccc1)c1ccc(O)cc1
active: [3] 60.6 µM | [4] 68 µM | [5] 15.2 µM and 15.4 µM | [10] 7.63 µM and 9.69 µM
not listed: [1] | [19]
inactive: all other assays above

CCC[CH2][Sn]([Cl])([CH2]CCC)[CH2]CCC
inactive: [6]
active: [2] 687 nM and 1.54 µM | [3] 1.22 µM and 1.37 µM | [4] 1.73 µM and 1.93 µM | [7] 12.2 µM | [8] 10.9 µM and 30.6 µM | [11] 1.73 µM and 3.44 µM | [12] 1.73 µM and 2.17 µM | [13] 1.38 µM and 2.19 µM | [14] 1.55 µM and 977 nM | [16] 562 nM and 433 nM

C[N+](C)(C)CC(=O)[O-]
not listed: [1] | [6] | [7] | [17] | [18] | [19]
inactive: all other assays above

O=[N+]([O-])c1ccc(Cl)c([N+](=O)[O-])c1
inactive: [19] | [6] | [7] | [17] | [18]
active: [2] 22 µM and 21.7 µM | [3] 27.7 µM and 27.3 µM | [4] 27.7 µM and 27.3 µM | [8] 31.1 µM and 27.3 µM | [10] 24.3 µM | [11] 31.1 µM and 27.3 µM | [12] 27.7 µM and 27.3 µM | [13] 55.8 µM and 34.7 µM | [14] 24.5 µM | [16] 31.6 µM and 21.7 µM
